Compound activity (PubChem)
A selection: hits, their analogues and other compounds. The true share with any hit is near 11%.
12-hLO inh – inhibitors of human 12-lipoxygenase (ALOX12); P18054; purified 12-hLO, xylenol orange hydroperoxide absorbance; Potency, µM (highest dose often 57.1 µM), for the others: top-dose activity change, negative = inhibition, most hits filed as inhibitors; 150,000 tested, 0.12% active; AID 1452; active = well fitted curve in the direction sought with a large enough effect; inconclusive = small, poorly fitted or top-dose-only effect, or another doubt; inactive = no such curve, though single readings can be large; an effect the other way counts as inactive or inconclusive; note: potency is the fitted concentration of half-maximal effect; nearly all actives have a fitted effect of over 55% in size
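150 nM 12hLO, 25 mM Hepes pH 7.0 + 0.01% Triton X-100; cpd preinc 15 min RT; 40 uM arachidonic acid, 30 min RT; Fe-XO 30 min; A573/A405 ratio as read-out.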
IMPase inh – IMPase inhibition in cells; P97697; CHO-M1 cells, IP1 accumulation, HTRF TR-FRET ratio; inhibition (IP1 accumulation), % at 46.1 µM; 120,000 tested, under 10 active; active = well fitted curve in the direction sought with a large enough effect in the signal ratio, not every such curve was filed as active; inconclusive = small, poorly fitted or top-dose-only effect, or a change in a side signal; inactive = no such curve, though single readings can be large or run the other way; the % refers to the signal ratio;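 note: cells stimulated with carbachol in lithium chloride buffer; plate controls were DMSO basal wells for no effect and reference inhibitor wells for full effect; higher means more IMPase inhibition seen as more IP1 and lower FRET ratio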
Target sequence (P97697 whole entry, looked up): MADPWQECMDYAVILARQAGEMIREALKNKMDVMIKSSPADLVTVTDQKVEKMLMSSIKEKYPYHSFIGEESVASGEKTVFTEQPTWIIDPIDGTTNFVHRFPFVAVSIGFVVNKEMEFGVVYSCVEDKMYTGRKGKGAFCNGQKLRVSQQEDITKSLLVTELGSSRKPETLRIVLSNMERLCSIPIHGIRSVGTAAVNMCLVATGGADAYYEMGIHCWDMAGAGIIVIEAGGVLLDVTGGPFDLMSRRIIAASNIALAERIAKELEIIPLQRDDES
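Seeded CHO-M1 cells were dosed with compound at up to 46 uM, stimulated with carbachol for 30 min, then lysed in IP-One detection reagents. Higher IP1 lowers the TR-FRET signal.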
PNC assembly inh – perinucleolar compartment assembly inhibition. 140,000 tested, 3.1% active. activity change (PNC), negative = inhibition, % at 10 µM. PC3M PTB-GFP, PNC prevalence imaging, 16 h; stronger effect = lower value;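 active = readout at or below -70, meaning at least 70% loss of cells showing the perinucleolar compartment, a nuclear body marking cancer cells; inconclusive = readout between -30 and a set limit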;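 note: plate controls were DMSO wells for no effect and camptothecin positive control wells for full effect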
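Compounds are pinned in duplicate onto adhered PC3M cells stably expressing GFP-tagged PTB and incubated 16 h at 37 C. Cells are then fixed, nuclei stained with Hoechst, and PNC-positive cells counted.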
ALDH1A1 inh – blocks purified human ALDH1A1 activity. P00352. Purified ALDH1A1, NADH fluorescence, propionaldehyde substrate. Potency, µM (highest dose often 75.3 µM), for inactives: at the top dose activity, negative = inhibition, most hits filed as inhibitors. 220,000 tested, 7.3% active;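 note: potency is the fitted concentration of half-maximal effect; plate controls were no enzyme wells and a reference inhibitor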
Target sequence (P00352 whole entry, looked up): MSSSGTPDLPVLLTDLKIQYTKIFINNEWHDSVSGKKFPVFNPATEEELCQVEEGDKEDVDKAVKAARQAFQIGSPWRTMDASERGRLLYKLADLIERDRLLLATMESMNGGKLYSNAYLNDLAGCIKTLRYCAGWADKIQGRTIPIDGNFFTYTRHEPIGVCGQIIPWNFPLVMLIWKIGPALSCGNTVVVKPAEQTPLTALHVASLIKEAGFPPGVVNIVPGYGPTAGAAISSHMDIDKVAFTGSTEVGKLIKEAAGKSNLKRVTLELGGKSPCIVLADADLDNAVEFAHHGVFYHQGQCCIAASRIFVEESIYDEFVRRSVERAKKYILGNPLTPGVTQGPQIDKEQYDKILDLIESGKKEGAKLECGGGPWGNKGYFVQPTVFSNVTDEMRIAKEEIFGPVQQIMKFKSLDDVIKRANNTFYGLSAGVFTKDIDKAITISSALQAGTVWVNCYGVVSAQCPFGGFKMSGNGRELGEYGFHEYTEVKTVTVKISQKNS
IMPase Li inh – IMPase inhibition in cells with lithium potentiation; CHO-M1 cells, IP1 TR-FRET (IP-One), carbachol + lithium; Potency, µM (series often up to 59.4 µM), inactives show top-dose activity, negative = IMPase inhibition, most hits filed as inhibitors; 210,000 tested, 0.35% active; active = well fitted curve in the direction sought with a large enough effect; inconclusive = small, poorly fitted or top-dose-only effect, or another doubt; inactive = no such curve, though single readings can be large; an effect the other way counts as inactive or inconclusive;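 note: IP1 builds up when IMPase is blocked and the TR-FRET signal falls; potency is the fitted concentration of half-maximal effect; plate controls were basal vehicle for no effect and high inhibitor control for full effect; nearly all actives have a fitted effect of over 50% in size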
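Steps: plate 2000 CHO-M1 cells per well and culture 16–30 h; add compound and lithium; incubate 30 min, 37C; add d2-IP1 tracer and Eu cryptate anti-IP1 antibody in lysis buffer; read after 10 min at room temperature.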
HPGD inh – blocks human HPGD enzyme activity. purified HPGD, NADH fluorescence kinetic, PGE2 substrate. Potency, µM, for inactives: at the highest dose activity change, negative = inhibition, most hits filed as inhibitors. 150,000 tested, 4.3% active. AID 894; note: potency is the fitted concentration of half-maximal effect
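NADH formation kinetics: reaction with 30 uM PGE2 and 1 mM NAD+ (final), 20 nM enzyme, Tris-HCl pH 8 with Tween 20, after 15 min compound preincubation at room temperature. Fluorescence change, last versus first of five reads.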
* = called active by the depositor; ? = inconclusive; nt = not tested or not shown; [ ] = another dose, or the depositor's remark. Unless noted, calls come from the whole dose curve; as a rule, active = well fitted inhibition curve with a large enough effect (not every such curve was filed as active); inconclusive = small, poorly fitted or top-dose-only effect, or another doubt; inactive = no such curve, though single readings can be large or run the other way. Unless noted, % is set by controls: 0 for no effect and ±100 for the full control effect.

SMILES	12-hLO inh	IMPase inh	PNC assembly inh	ALDH1A1 inh	IMPase Li inh	HPGD inh
CCCN1C(=O)C(Cc2nc3ccccc3c(=O)n2-c2ccccc2)c2ccccc21 (stereo not given)	-1.2%	nt	41.7	8.91µM*	4.6%	-1.7%
COCCNC(=O)c1ccc2c(c1)nc(C)n2-c1cc(OC)c(OC)c(OC)c1	1.1%	4.2	62.5	3.0%	2.4%[38.3 µM]	14.1µM*
C=CCN1C(=O)C2(NNc3ccccc3O2)c2ccccc21 (stereo not given)	-18.3%	7.6	-19.9	1.58µM*	-22.8%[38.3 µM]	-19.8%
COc1cccc(/C=C2\C(=O)C(=O)c3ccccc32)c1	-5.8%	-9.4	?	?	-5.7%[38.3 µM]	3.55µM*
COCCN(CCOC)c1nc(C)nc2c1nc(-c1ccccc1)n2CCCN1CCCCC1C (stereo not given)	-3.3%	nt	nt	?	13.3%	?
Cn1c(NCCCO)nc2c1c(=O)n(Cc1ccccc1F)c(=O)n2C	-0.1%	10.4	-12.3	0.8%	-3.0%[38.3 µM]	-2.0%
COc1ccccc1N1Cc2ccccc2C1	-5.6%	2.5	?	8.91µM*	6.3%[38.3 µM]	?
CCC(=O)N1CCCc2cc(S(=O)(=O)N3CCCc4ccccc43)ccc21	1.4%	6.9	1.8	17.8µM*	26.1%[38.3 µM]	-12.8%
CCCCCCCC/C=C\CCCCCCCC(=O)O	-4.8%	nt	nt	-15.5%	-6.0%	-10.7%
Cc1ccc(-c2nnc(CSc3nc4cc5c(cc4cc3C)OCO5)o2)cc1	-13.2%	5.4	32.8	-11.1%	-2.5%[38.3 µM]	17.8µM*
O=Cc1ccc(N2CCCC2)c(F)c1	3.1%	-3.8	?	1.58µM*	37.6%[38.3 µM]	-15.3%
CCOC(=O)c1cnc2ccc(C(=O)OC)cc2c1Nc1ccccc1CC	nt	-0.5	nt	nt	nt	nt
N=S(=O)(O)Cc1noc2ccccc12	nt	nt	nt	-2.8%	23.5%	-15.5%
O=S(=O)(c1ccccc1)N1CCC2(CCN(Cc3ccccc3)CC2)CC1	-0.5%	nt	nt	2.3%	24.1%	-4.4%
Cc1cccc(Nc2nc3ccccc3n3c(N)nnc23)c1	nt	7.0	nt	nt	nt	nt
Cc1ccc(S(=O)(=O)c2nc(-c3ccco3)oc2NCC2CCCO2)cc1 (stereo not given)	-2.6%	nt	13.1	10µM*	-3.7%	-16.6%
CC(OC(=O)CNC(=O)c1ccc2c(c1)OCO2)C(=O)NCCC1=CCCCC1 (stereo not given)	-5.7%	11.3	?	2.8%	3.2%[38.3 µM]	17.8µM*
Cc1nnc(SCC(=O)Nc2sc3c(c2C#N)CCCCC3)n1N	-11.1%	3.2	23.0	22.4µM*	11.6%[38.3 µM]	-7.3%
COC(=O)[C@@]1(Cc2ccc(F)cc2)[C@H]2c3cc(C(=O)N(C)C)n(CC4CC4)c3C[C@H]2CN1C(=O)c1ccccc1	-2.6%	nt	nt	4.5%	2.1%	-10.7%
Cc1c(NC(=S)N/N=C/c2ccc(N(C)C)cc2)c(=O)n(-c2ccccc2)n1C	-1.8%	nt	14.1	?	6.9%	?
CNC(=O)c1nnsc1S(=O)(=O)c1ccc(Cl)cc1	nt	nt	nt	2µM*	26.1%	nt
Nc1nonc1C(=O)N/N=C/c1ccc(-c2ccc(Cl)c(C(=O)O)c2)o1	nt	nt	nt	3.98µM*	-7.0%	nt
CCOC(=O)/C(C#N)=N/Nc1c(C)n(C)n(-c2ccccc2)c1=O	nt	nt	nt	7.94µM*	39.2%	nt
CCCC(=O)Nc1ccc(Cl)c(NC(=O)c2cccnc2)c1	0.0%	-6.1[1.84 µM]	?	7.3%	22.3%[38.3 µM]	-4.0%
O=C(Cn1cnc2c(nnn2Cc2ccccc2)c1=O)NCc1ccco1	-2.5%	6.1	?	3.4%	-0.8%[38.3 µM]	14.1µM*
SMILES	12-hLO inh	IMPase inh	PNC assembly inh	ALDH1A1 inh	IMPase Li inh	HPGD inh
CC1CCN(C(=O)c2ccc(-n3cnnn3)cc2)CC1	-3.1%	?	0.8	?	11.7%	17.8µM*
CCOC(=O)N1CCN(c2ccc([N+](=O)[O-])cc2)CC1	-5.2%	nt	?	?	10.6%	-18.7%
CCOc1ncccc1C(=O)OCC(=O)N(CC(C)C)C1CCS(=O)(=O)C1 (stereo not given)	nt	nt	nt	2.4%	-0.6%	nt
CC(C)(C)N1C(=O)c2ccc(C(=O)Nc3nccs3)cc2C1=O	-2.8%	-3.7	33.4	?	0.5%[38.3 µM]	-2.9%
O=C(O)c1ccc(C(=O)O)c(C(=O)Nc2ccc3c(c2)Cc2ccccc2-3)c1	-5.6%[11.4 µM]	nt	nt	?	-9.5%	3.16µM*
Cc1ccc(-c2cc(C(=O)N3CCCc4ccccc43)no2)cc1	nt	nt	nt	?	18.4%	nt
O=C1[C@@H]2[C@H]3C(=CC[C@@H]2C(=O)N1Cc1ccccc1)C1(OCCCO1)[C@H]1O[C@@H]1[C@H]3O	nt	nt	nt	-5.5%[13.5 µM]	nt	nt
CCc1ccc(NC(=O)CC2C(=O)N(c3ccc(C)cc3)C(=O)N2CCc2ccncc2)cc1 (stereo not given)	nt	nt	nt	3.55µM*	9.1%	nt
CCOc1cc(S(=O)(=O)NCc2ccc3c(c2)OCO3)c(C)cc1C	-7.5%	2.9	-19.1	-6.6%	24.8%[38.3 µM]	-6.0%
Cn1c(SCC(=O)N/N=C/c2ccco2)nc2ccccc21	nt	nt	nt	?	6.2%	nt
CCCCn1c(SCC(=O)c2ccc(OCC)cc2)nc2cc(S(N)(=O)=O)ccc21	-12.3%	-4.3	37.7	35.5µM*	?	-8.6%
Cc1cc[n+](-c2nc([O-])sc2/C=N/Nc2ccc([N+](=O)[O-])cc2)cc1	-23.0%	2.4	24.1	14.1µM*	30.3%[38.3 µM]	-16.5%
O=C(Oc1ccccc1)N1CCC[C@@]2(CCN(c3ccncc3)C2)C1	-1.8%	nt	nt	2.8%	8.1%	2.8%
Nc1nc(SCC(=O)c2ccc([N+](=O)[O-])cc2)n[nH]1	nt	nt	nt	3.3%	-5.6%	nt
CCS(=O)(=O)Nc1ccc(-c2nnc(SCC(=O)c3ccc(NC(C)=O)c(OC)c3)o2)cc1	-1.7%	10.0	25.5	3.8%	-22.7%[38.3 µM]	0.794µM*
O=C(O)CSc1c2c(nc3cc(C(=O)N4CCOCC4)ccc13)CCCC2	0.5%	-5.3	28.7	-1.6%	-4.4%[38.3 µM]	3.98µM*
COc1cc(OC)c(NC(=O)c2ccc3c(SCC(=O)O)c4c(nc3c2)CCCC4)cc1Cl	nt	nt	nt	-17.1%	-4.1%	nt
O=c1c(-c2cccs2)nc2cncnc2n1C1CC1	-3.9%	nt	nt	?	-7.4%	?
CN1CCN(C(=O)c2ccc(CN3CCOCC3)cc2)CC1	7.4%	1.0	-92.7*	-6.2%	-16.1%[38.3 µM]	-19.6%
O=S(=O)(Nc1cc(Sc2ncn[nH]2)c(O)c2ccccc12)c1ccccc1	nt	nt	nt	14.1µM*	-3.9%	nt
CCn1c(SCC(=O)Nc2nc3c(s2)CCCC3)nnc1-c1ccccc1	-6.4%	-4.1	?	?	7.4%[38.3 µM]	-12.4%
Cn1c(=O)c2c(nc(CN3CCOCC3)n2CCCc2ccccc2)n(C)c1=O	1.4%	-7.3	-1.7	-4.8%	-0.7%	-4.1%
O=C(O)c1ccc(COc2ccccc2[N+](=O)[O-])o1	-0.7%	nt	?	-3.5%	-4.6%	-11.8%
COc1cccc([C@@H]2Oc3ccc(OC)cc3C(=O)[C@H]2OC(=O)NCc2ccco2)c1	nt	nt	nt	-12.0%	8.3%	-1.3%
O=C(NNC(=S)Nc1ccc(Br)cc1Cl)c1ccncc1	-4.3%	-2.0	?	17.8µM*	2.2%	-19.5%
Cc1cc(C)nc(SCC(=O)c2ccc(O)cc2O)n1	1.4%	1.4	-92.1*	10.9%	-4.3%[38.3 µM]	-19.2%
